Assay [1] can be described thus: qHTS assay to identify small molecule antagonists of the retinoid acid receptor (RAR) signaling pathway - cell viability counter screen (AID 1159551). Note: nearly all actives have a fitted effect of over 35% in size. Note: potency is the fitted concentration of half-maximal effect. In a few lines: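 C3RL4 cells were seeded overnight at 37 C, then treated with compounds plus 1 uM (final) retinol for 6 h at 37 C. Viability was read as ATP by CellTiter-Glo luminescence after 30 min at room temperature.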
On the technique in general: qHTS replaces the single test concentration by a dilution series.

A short description of assay [2]: qHTS assay to identify small molecule antagonists of the retinoic acid receptor (RAR) signaling pathway (AID 1159552; note: nearly all actives have a fitted effect of over 50% in size; note: potency is the fitted concentration of half-maximal effect). The essentials:
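Luminescent RARE reporter read-out in C3RL4 cells: 6 hr co-treatment at 37 C of test compounds with retinol at 1 uM final. Cells plated overnight beforehand; luciferase reagent incubated 30 min at room temperature before reading.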

Assay [3] is described as follows: qHTS assay to identify small molecule antagonists of the estrogen related receptor (ERR) signaling pathway from Tox21 library - cell viability counter screen (AID 1224834). Note: nearly all actives have a fitted effect of over 30% in size. Note: potency is the fitted concentration of half-maximal effect. The essentials: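 ERR reporter cells were plated 6 h before compound addition, then exposed to test compounds in DMSO for 17.5 h at 37 C. Viability was read as CellTiter-Fluor fluorescence after a 30-minute incubation at 37 C.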

For assay [4], the target named is Luciferin 4-monooxygenase (Photinus pyralis) (UniProt P08659). In words: qHTS assay to identify small molecule inhibitors of firefly luciferase (AID 1224835). Note: nearly all actives have a fitted effect of over 25% in size. Note: potency is the fitted concentration of half-maximal effect. The essentials: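 Quantitative HTS format; KM concentrations of both substrates. Purified P. pyralis FLuc activity quantified from luminescence images.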
Chain of Luciferin 4-monooxygenase (Photinus pyralis) (P08659 whole entry, looked up): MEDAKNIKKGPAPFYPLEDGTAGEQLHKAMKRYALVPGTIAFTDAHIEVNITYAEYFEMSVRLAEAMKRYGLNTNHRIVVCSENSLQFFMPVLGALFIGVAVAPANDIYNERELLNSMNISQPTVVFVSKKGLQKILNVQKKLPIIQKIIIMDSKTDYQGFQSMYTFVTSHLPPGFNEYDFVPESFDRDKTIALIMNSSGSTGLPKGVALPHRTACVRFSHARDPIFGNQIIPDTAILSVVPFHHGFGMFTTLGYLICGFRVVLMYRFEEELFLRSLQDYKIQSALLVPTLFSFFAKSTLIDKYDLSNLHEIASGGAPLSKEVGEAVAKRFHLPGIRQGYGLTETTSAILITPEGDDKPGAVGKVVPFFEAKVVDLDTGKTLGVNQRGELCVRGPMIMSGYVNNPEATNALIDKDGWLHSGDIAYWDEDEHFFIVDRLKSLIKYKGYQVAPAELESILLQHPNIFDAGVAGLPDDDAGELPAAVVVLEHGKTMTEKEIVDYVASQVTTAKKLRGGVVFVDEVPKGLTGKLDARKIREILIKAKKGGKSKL
Assay [5] is described as follows: qHTS assay to identify small molecule agonists of the constitutive androstane receptor (CAR) signaling pathway - cell viability counter screen (AID 1224836). Note: nearly all actives have a fitted effect of over 45% in size. Note: potency is the fitted concentration of half-maximal effect. In a few lines:
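Cell viability multiplexed with the CAR agonist screen: CellTiter-Fluor fluorescence after 23 hr at 37 C. HepG2-CYP2B6-hCAR cells got compounds at 15 concentrations with PK11195 at 0.75 uM final.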

The nature of assay [6]: qHTS assay to identify small molecule antagonists of the constitutive androstane receptor (CAR) signaling pathway - cell viability counter screen (AID 1224837). Note: nearly all actives have a fitted effect of over 45% in size. Note: potency is the fitted concentration of half-maximal effect. In a few lines: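 HepG2 cells stably expressing hCAR and a CYP2B6-2.2kb reporter were plated and pre-incubated 4 hr at 37 C/5% CO2, then given compounds at 15 concentrations plus 50 nM CITCO (final). After 23 hr, viability was read by CellTiter-Fluor fluorescence.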

For assay [7], the target named is Nuclear receptor subfamily 1 group I member 3 (Homo sapiens) (UniProt Q14994). In words: qHTS assay to identify small molecule antagonists of the constitutive androstane receptor (CAR) signaling pathway (AID 1224838). Note: potency is the fitted concentration of half-maximal effect; nearly all actives have a fitted effect of over 40% in size. In a few lines: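 HepG2 cells stably co-transfected with hCAR and a CYP2B6-2.2kb luciferase reporter were seeded 4 h before compound addition at 15 concentrations. Cells were stimulated with 50 nM CITCO (final) for 24 h at 37 C; luciferase luminescence was then read.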
Chain of Nuclear receptor subfamily 1 group I member 3 (Homo sapiens) (Q14994 whole entry, looked up): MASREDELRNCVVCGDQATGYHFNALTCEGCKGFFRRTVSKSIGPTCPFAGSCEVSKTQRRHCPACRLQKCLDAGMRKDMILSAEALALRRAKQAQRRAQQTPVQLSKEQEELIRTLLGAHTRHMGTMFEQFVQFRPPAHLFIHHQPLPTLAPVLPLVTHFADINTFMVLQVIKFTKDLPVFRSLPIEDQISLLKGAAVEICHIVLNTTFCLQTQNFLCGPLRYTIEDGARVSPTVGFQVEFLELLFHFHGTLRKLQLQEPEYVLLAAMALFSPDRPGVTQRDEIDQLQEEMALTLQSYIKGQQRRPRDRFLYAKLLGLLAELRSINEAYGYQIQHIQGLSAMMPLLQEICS

Assay [8] has the same target. In words: qHTS assay to identify small molecule agonists of the constitutive androstane receptor (CAR) signaling pathway (AID 1224839). For activation: series mostly up to about 92 µM. Note: nearly all actives have a fitted effect of over 15% in size. Note: potency is the fitted concentration of half-maximal effect. The essentials: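 Luminescent ONE-Glo read-out after 24 hr, 37 C exposure of double-stable HepG2-CYP2B6-hCAR reporter cells to a 15-point compound series, in the presence of 0.75 uM PK11195 (final).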
Assay [9] in a line: qHTS assay to identify small molecule antagonists of the estrogen related receptor signaling pathway with the pleiotropic PPARgamma coactivator (PGC) from Tox21 10K library - cell viability counter screen (AID 1224840; active = well fitted cell-killing curve with a large enough effect in the repeat runs, not every such curve was filed as active; note: nearly all actives have a fitted effect of over 40% in size; note: potency is the fitted concentration of half-maximal effect). In a few lines: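 PGC/ERR cells were seeded at 2,000 cells/well and left 6 hours at 37 C/5% CO2 before pin-tool addition of compounds in DMSO. After 17.5 hours at 37 C, CellTiter-Fluor was added and fluorescence read 30 minutes later.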

Assay [10] can be described thus: qHTS assay to identify small molecule agonists of the estrogen related receptor signaling pathway with the pleiotropic PPARgamma coactivator (PGC) from Tox21 10K library (AID 1224842). Note: nearly all actives have a fitted effect of over 15% in size. The essentials: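 PGC/ERR reporter cells (NTP line) were seeded 2,000 per well, rested 6 h at 37 C/5% CO2, then pin-dosed with compounds in DMSO for 18 h at 37 C; luciferase read by One-Glo luminescence after 30 min at room temperature.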

Assay [11] in a line: qHTS assay to identify small molecule agonists of the hypoxia (HIF-1) signaling pathway - cell viability counter screen (AID 1224844; calls by dose curve; note: nearly all actives have a fitted effect of over 50% in size; note: potency is the fitted concentration of half-maximal effect). In a few lines:
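HRE-bla ME-180 cells in medium with 0.5% dialyzed FBS were preincubated 5 hrs at 37C, exposed to compounds for 17 hrs, then viability was read as CellTiter-Glo luminescence after 30 min at room temperature, in the reporter wells.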

A short description of assay [12]: qHTS assay to identify small molecule agonists of H2AX (AID 1224845; active = well fitted activation curve with a large enough effect in the signal ratio in the repeat runs, not every such curve was filed as active; the % refers to the signal ratio). In a few lines:
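Wild-type CHO-K1 cells plated overnight, then exposed 3 hr at 37C to compounds at 15 concentrations (0.76% DMSO). Lysed, then HTRF anti-pH2AX(S139)-cryptate/anti-H2AX-d2 detection after 24 hr at room temperature; emissions 665 and 620 nm.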

Assay [13] addresses Thyrotropin receptor (Homo sapiens) (UniProt P16473). In words: qHTS assay to identify small molecule agonists of the thyroid stimulating hormone receptor (TSHR) signaling pathway (AID 1224843; calls by dose curve; note: nearly all actives have a fitted effect of over 45% in size). The essentials:
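Cell line HEK293 with TSHR; density 800/well. Exposure 30 min RT. Readout HTRF cAMP (cAMP-d2/anti-cAMP-cryptate), 1 h RT before reading.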

Assay [14] is described as follows: qHTS assay to identify small molecule antagonists of the estrogen related receptor signaling pathway with the pleiotropic PPARgamma coactivator (PGC) from Tox21 10K library (AID 1224841; call rule not given here; note: actives are mostly falling curves and most rising ones were filed inactive; nearly all actives have a fitted effect of over 50% in size; note: potency is the fitted concentration of half-maximal effect). In a few lines:
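PGC/ERR reporter cells were seeded at 2,000 cells/well and held 6 hours at 37 C/5% CO2 before pin-tool addition of compounds in DMSO. After 18 hours at 37 C, One-Glo was added and luminescence read after 30 minutes at room temperature.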

Results filed as inconclusive are left out. Active and inactive are the calls of the source. Unless noted, calls come from the whole dose curve; as a rule, active = well fitted curve in the direction sought with a large enough effect in the repeat runs; inconclusive = weak or mixed curves; inactive = no such curve, though single readings can be large; an effect the other way counts as inactive or inconclusive.

Chain of Thyrotropin receptor (Homo sapiens) (P16473 whole entry, looked up): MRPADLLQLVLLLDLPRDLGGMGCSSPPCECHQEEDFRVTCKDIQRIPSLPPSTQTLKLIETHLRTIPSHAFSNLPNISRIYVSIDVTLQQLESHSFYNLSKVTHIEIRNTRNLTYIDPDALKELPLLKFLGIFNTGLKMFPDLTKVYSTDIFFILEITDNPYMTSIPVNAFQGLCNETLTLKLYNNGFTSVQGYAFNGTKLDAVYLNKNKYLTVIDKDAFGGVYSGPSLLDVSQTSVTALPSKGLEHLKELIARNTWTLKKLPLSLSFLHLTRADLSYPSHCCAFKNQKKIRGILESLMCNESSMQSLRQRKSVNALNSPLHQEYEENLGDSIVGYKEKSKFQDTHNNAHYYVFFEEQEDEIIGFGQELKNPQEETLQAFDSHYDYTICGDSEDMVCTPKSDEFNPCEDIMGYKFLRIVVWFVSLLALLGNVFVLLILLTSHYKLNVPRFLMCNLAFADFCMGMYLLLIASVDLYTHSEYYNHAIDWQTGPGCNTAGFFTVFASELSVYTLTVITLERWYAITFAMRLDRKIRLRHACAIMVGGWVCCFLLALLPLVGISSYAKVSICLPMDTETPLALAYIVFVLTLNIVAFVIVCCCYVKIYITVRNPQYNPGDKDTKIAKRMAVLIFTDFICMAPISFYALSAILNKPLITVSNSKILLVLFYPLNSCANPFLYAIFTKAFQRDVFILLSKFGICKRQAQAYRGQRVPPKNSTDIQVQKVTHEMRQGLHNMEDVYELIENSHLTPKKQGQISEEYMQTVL

On to `C[C@@H]1CC[C@@]2(OC1)O[C@H]1[C@@H](O)[C@H]3[C@@H]4CC[C@H]5C[C@@H](O[C@@H]6O[C@H](CO)[C@H](O[C@@H]7O[C@H](CO)[C@@H](O)[C@H](O[C@@H]8OC[C@@H](O)[C@H](O)[C@H]8O)[C@H]7O[C@@H]7O[C@H](CO)[C@@H](O)[C@H](O[C@@H]8O[C@H](CO)[C@@H](O)[C@H](O)[C@H]8O)[C@H]7O)[C@H](O)[C@H]6O)[C@H](O)C[C@]5(C)[C@H]4CC[C@]3(C)[C@H]1[C@@H]2C`, for which the Potency in [1] is 25.8 µM (active); in [2], 20.5 µM (active); in [3] it was 20.5 µM (active); in [5] it was 23 µM (active); in [6], 25.8 µM (active); in assay [7] it was 29 µM (active). The Potency in assay [9] was 20.5 µM (active); in [11], 11.6 µM (active). For the same molecule, the Potency entry in [4], in assay [8], in assay [10] and in assay [12] was “inactive” in each case.
Turning to `N#Cc1ccccc1Cl`, the Potency result in [1], in assay [2], in assay [3], in assay [4], in assay [5] and in assay [6] was “inactive” throughout. Also, the Potency entry in assay [9], in assay [10], in [13], in assay [11] and in assay [12] was “inactive” throughout.
Take `CC(C)(COCC1CO1)COCC1CO1` (stereo not drawn): the Potency entry in assay [1], in [2], in assay [3], in [4], in [5] and in assay [6] was “inactive” throughout. Also, the Potency result in assay [8], in assay [9], in assay [10], in assay [13] and in assay [12] was “inactive” in each case.
Turning to `Oc1ccccc1Br`, the Potency result in assay [1], in assay [2], in assay [3], in [4], in assay [5] and in [6] was “inactive” in each case. Further, the Potency entry in [8], in assay [9] and in assay [11] was “inactive” each time.
With `C=CCOC(N)=O`, the Potency entry in assay [1], in [2], in [3], in assay [4], in assay [5] and in [6] was “inactive” throughout. In addition, the Potency result in [8], in [9], in assay [14], in [10], in [13] and in [11] was “inactive” throughout. Also, the Potency result in [12] is “inactive”.
For the molecule `CN(CCCC(O)c1cccnc1)N=O` (stereo not drawn), the Potency result in assay [1], in assay [2], in [3], in [4], in assay [5] and in assay [6] was “inactive” throughout. For the same molecule, the Potency entry in assay [9], in [13], in [11] and in [12] was “inactive” each time.
With `O=C(NC(=O)c1c(F)cccc1F)Nc1cc(Cl)c(OC(F)(F)C(F)F)c(Cl)c1`, the Potency entry in assay [1], in assay [2], in [3], in assay [4], in assay [5] and in [6] was “inactive” in each case. In addition, the Potency result in [9], in assay [13], in assay [11] and in [12] was “inactive” throughout. Also, the Potency in assay [8] is 2.17 µM (active).
On to `COS(=O)(=O)c1ccc(C)cc1`, for which the Potency result in assay [1], in assay [2], in [3], in assay [4], in assay [5] and in [6] was “inactive” throughout. Further, the Potency result in [9], in assay [13], in assay [11] and in [12] was “inactive” each time.
Take `C[C@@H](Oc1ccc(Cl)cc1Cl)C(=O)O`: the Potency result in [1], in [2], in assay [3], in [4], in [5] and in assay [6] was “inactive” throughout. Also, the Potency entry in assay [9], in assay [13], in assay [11] and in assay [12] was “inactive” throughout.
Regarding `O=C1C=CC(=O)c2ccccc21`, the Potency was 15.4 µM (active) in assay [1]; 27.3 µM (active) in [2]; 61.1 µM (active) in [3]; 20 µM (active) in [4]; 54.5 µM (active) in assay [5]; 43.3 µM (active) in assay [6]. In addition, the Potency is 61.1 µM (active) in assay [9], 34.4 µM (active) in [14] and 11 µM (active) in [11]. Besides, the Potency entry in assay [8] and in [10] was “inactive” in each case.
In the case of `O=C(Cl)c1ccc(Cl)cc1`, the Potency result in assay [1], in assay [2], in [3], in [4], in [5] and in assay [6] was “inactive” in each case. In addition, the Potency entry in [9], in assay [13], in assay [11] and in assay [12] was “inactive” each time.

The values above are taken from PubChem BioAssay (Tox21).
